DAX1 inh-1: inhibits human nuclear receptor DAX1. HEK293 Gal4-DAX1 luciferase reporter, luminescence. AID 504766. P51843. hit rate 0.99% among 340,000. inhibition, % at 6.75 µM;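 active = inhibition above the mean over all tested compounds plus 3 SD, cut at about 4.2% in these data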;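 note: 0% = DAX1-transfected cells with DMSO and 100% = empty-vector control cells with DMSO; inhibition shows as a rise in luminescence from relieved DAX1 repression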
Target sequence (P51843 207-470 limits assumed): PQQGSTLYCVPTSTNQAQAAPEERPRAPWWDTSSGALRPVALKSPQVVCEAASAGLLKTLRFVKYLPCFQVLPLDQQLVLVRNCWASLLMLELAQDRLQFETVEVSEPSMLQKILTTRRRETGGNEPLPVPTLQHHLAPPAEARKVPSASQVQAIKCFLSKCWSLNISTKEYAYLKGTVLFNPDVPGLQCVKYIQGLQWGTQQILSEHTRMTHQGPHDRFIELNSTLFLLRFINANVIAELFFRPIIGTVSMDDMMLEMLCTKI
ssDAF-12 act: activates DAF-12 receptor from parasite S. stercoralis. HEK293 ssDAF-12/GRIP1 lit1-tk-luc reporter, luminescence; % of 3 µM dafachronic acid response. activation, % at 6.8 µM. hit rate 1% among 370,000. AID 652126;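 active = activation above the mean over all tested compounds plus 3 SD, cut at about 0.9% in these data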;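 note: 0% = DMSO-only wells and 100% = 3 µM delta7-dafachronic acid wells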
hcDAF-12 act: H. contortus DAF-12 activation, primary screen | hit rate 1.4% among 370,000 | HEK293 hcDAF-12 lit1-tk-luc reporter, luminescence; 0% DMSO, 100% Δ7-dafachronic acid | activation, % at 6.8 µM;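 active = activation above the mean of all tested compounds plus 3 SD, cut at about 5.5% in these data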;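 note: 100% = response to 3 µM Δ7-dafachronic acid high control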
PolyA inhibitor: yeast polyadenylation inhibition | S. cerevisiae SKY197-pL101 polyadenylation reporter, beta-gal luminescence; efflux-impaired pdr1/pdr3 knockout yeast; score 100 = 6 SD above DMSO | activity score, % at 12 µM | hit rate 0.02% among 300,000 | AID 1875;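 active = lowest replicate activity score at least 50, where 100 means six control SD above control mean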;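 note: yeast exposed to compound for 9 h at 30 °C; higher score means more reporter readthrough which indicates perturbed polyadenylation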
hgDAF12 agonist: hgDAF-12 agonism, primary luciferase screen. hit rate 1.8% among 370,000. HEK293 GAL4-hgDAF12 UAS-luciferase reporter, agonist luminescence; normalized to butyrate control. AID 687014. activation, % at 6.8 µM;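 active = activation above a cutoff set at the mean of all screened compounds plus 3 SD, cut at about 10% in these data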;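 note: 0% = DMSO wells and 100% = sodium butyrate wells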
DAX1 inh-2: DAX1 (NR0B1) inhibition, primary screen; hit rate 1.1% among 370,000; HEK293T StAR-luciferase reporter, SF-1/DAX-1 repression relief; inhibition, % at 6.8 µM;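 active = inhibition above the mean over all tested compounds plus 3 SD, cut at about 3.6% in these data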;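 note: 0% = DAX-1 cells with DMSO and 100% = cells lacking DAX-1 with DMSO; higher inhibition means more luminescence from relief of DAX-1 repression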
The depositor's hits bear a star; ? = inconclusive; . = no result given. This is a sample that favours compounds with a hit; in the whole collection about 4.1% have one here.

SMILES	DAX1 inh-1	ssDAF-12 act	hcDAF-12 act	PolyA inhibitor	hgDAF12 agonist	DAX1 inh-2
O=C(Nc1ccc(N2C(=O)[C@@H]3[C@H](C2=O)[C@@H]2C=C[C@H]3C2)c(Cl)c1)c1ccccn1	.	0	4	.	12*	.
O=C(c1nc2ncccn2n1)N1CCN(c2ccccc2)CC1	0	-1	-1	?	-1	3.7*
CC(C)C[C@H]1CNC(=S)N1C[C@H]1CCCN1C[C@H](Cc1ccccc1)N1C[C@H](Cc2ccc(O)cc2)N(CC2CCCCC2)C1=S	.	-1	0	.	1	3.8*
Cc1csc(NC(=O)c2cc(-c3ccco3)nc3ccccc23)n1	-1	8.8*	4	0	1	-1
CCc1ccc(Nc2ncc3c(n2)CC(c2ccc(OC)cc2)CC3=O)cc1 (stereo not drawn)	0	-1	1	-7	-1	-1
CC(=O)Nc1cc2nc3ccccc3oc-2cc1=O	.	-1	-2	.	-5	-3
Nc1nc(N)nc(COc2ccccc2)n1	4.7*	0	2	5	11*	1
COc1ccc(CCNC(=O)c2ccc(NS(=O)(=O)c3ccc4[nH]c(=O)[nH]c4c3)cc2)cc1	1	-1	-1	-14	-2	-2
CC(C)NC(=O)c1nc2ccccc2s1	-1	3.2*	3	27	1	0
Cn1c(/C(C#N)=C(\O)c2ccc([N+](=O)[O-])s2)nc2ccccc21	0	0	-1	18	-2	0
Cc1nc2ccc([N+](=O)[O-])cc2nc1C	2	-1	-1	7	-2	1
COc1ccc(C/C(N)=N/O)cc1	0	-1	0	4	1	0
CCN(CCn1cccn1)C(=O)CCc1nnc(C2(c3ccc(Cl)cc3)CCC2)o1	1	0	1	-3	12*	1
COc1ccc(-c2nnc(SCC(=O)NN=Cc3c(O)ccc4ccccc34)n2-c2ccc(OC)cc2)cc1	.	-1	-2	.	-4	-2
O=C(COC(=O)C1CC1)Nc1ccc(N=Nc2ccccc2)cc1	2	1	4	1	13*	3
CC(C)Sc1nnc(NC(=O)c2ccco2)s1	1	1.8*	0	-17	8	2
CC(Sc1nnc(-c2ccc(OC(F)F)cc2)o1)C(=O)NCC1CCCO1 (stereo not drawn)	0	1.1*	2	1	-2	1
O=c1c(Br)c(N2CCCC2)cnn1-c1ccccc1	0	0	5.6*	2	12*	3
CCC(=O)NCCc1nc2cc(NC(=O)c3ccc(Cl)cc3)ccc2n1C	0	-1	3	3	10	1
CC(C)(C)C(=O)OC12CCCN(C1)/C(=C/c1ccccc1)C2 (stereo not drawn)	.	-1	-1	.	6	1
Cc1cnc(C(=O)OC(C(=O)c2c[nH]c3ccccc23)c2ccccc2)cn1 (stereo not drawn)	0	0.9*	1	3	0	2
CN[C@H]1C[C@H]2c3[nH]c4c(-c5ccccc5)cccc4c3CCN2C[C@H]1[C@H](C)O	.	-1	-1	.	-2	-1
CN(Cc1ccc(C(C)(C)C)cc1)C(=O)C1CCN(C(=O)Nc2ccccc2)CC1	7.6*	-1	-3	-15	-3	-2
N#CCC(=O)N1CCN(C=O)CC1	4.7*	-2	-2	14	-1	-1
COc1cc2nc(CCc3ccccc3)oc(=O)c2cc1OC	0	-1	-2	7	-4	0
SMILES	DAX1 inh-1	ssDAF-12 act	hcDAF-12 act	PolyA inhibitor	hgDAF12 agonist	DAX1 inh-2
CCOC(=O)c1ccc2nc(NC(=O)c3ccco3)sc2c1	-1	0	4	-15	10	3
Fc1ccc(N2N=C(c3cccs3)CC2c2ccccc2)cc1 (stereo not drawn)	0	-2	-1	-11	0	-1
Cc1cc(O)ccc1N=Cc1c(C(F)(F)F)[nH][nH]c1=O	4.4*	-1	0	12	-1	-1
CC(Sc1nnc(-c2ccco2)n1N)C(=O)NCC1CCCO1 (stereo not drawn)	0	-1	-1	.	1	-1
CN(C)c1cccc(C(=O)NC2CCCCCC2)c1	1	-1	2	13	9	2
O=C(NNC(=O)c1ccccc1O)c1ccc(Br)cc1	7.4*	-1	-1	24	5	0
COc1ccc(-c2cc(C(=O)NN=Cc3ccccc3[N+](=O)[O-])[nH]n2)cc1	.	-1	-2	.	4	-1
CN(C(=O)[C@@H](Cc1ccccc1)NC(=O)[C@H]1O[C@@H](n2ccc(=O)[nH]c2=O)[C@H](O)[C@@H]1O)C1CCCCC1	.	0	0	.	5	0
N#Cc1nc(Cc2ccccc2)oc1N1CCCC1	6.2*	-1	-1	-8	2	0
Cc1cc(C)nc(N/C(=N\S(=O)(=O)Cc2ccccc2)Nc2ccccc2Br)n1	4.4*	0	1	10	3	1
S=c1[nH]nc(-c2ccco2)n1-c1ccccc1Cl	-1	0	1	-5	3	4.3*
Cc1cccc(C(=O)NC2CCCCCCC2)c1	3	0	3	-4	11*	1
Cc1ccc(Cc2c(-c3ccccc3)nc3ccc(Br)cn23)cc1	0	0	2	.	7	2
CCOC(=O)C1=CCN(S(=O)(=O)c2cccc(Cl)c2)C1c1cccc(Br)c1 (stereo not drawn)	.	-2	-2	.	-2	-2
CCN(CC)CCN1C(=O)C(O)=C(C(C)=O)C1c1ccccc1[N+](=O)[O-] (stereo not drawn)	1	1.4*	6.3*	-16	1	0
CC(C)NC(=O)C1(C)CN(S(C)(=O)=O)CC(=O)N1Cc1ccco1 (stereo not drawn)	.	-1	-1	.	0	-1
O=C(CN1C(=O)NC(Cc2ccccc2)C1=O)Nc1ccc(F)cc1 (stereo not drawn)	4.5*	-1	-2	15	0	0
Cc1ccc(NC(=O)CSc2nnc(-c3ccccc3F)n2-c2ccccc2)c(C)c1	.	-2	-3	.	-4	0
COc1cc(CN2CCC(CCC(=O)NC3CC3)CC2)cc(Cl)c1OC	5.2*	-1	0	14	2	0
CN1CCCCC(NC(=O)c2cccc(C(F)(F)F)c2)C1=O (stereo not drawn)	.	-1	0	.	0	0
O=C(CSCC(=O)NCc1ccco1)NCc1ccco1	1	-1	-2	5	0	-1
CC(C)CN1CCC(=O)N(CCOc2ccccc2)CC1	4.3*	0	2	14	3	1

Screens (PubChem BioAssay)
